POLB inh = qHTS Assay for Inhibitors of DNA Polymerase Beta; Pol beta primer extension/strand displacement, fluorescence kinetic; actives 1.3% (n = 340,000); Potency, µM (top dose mostly 114 µM), for inactives: at the top dose activity change, negative = inhibition, most hits filed as inhibitors; also: potency is read from the fitted curve at half-maximal effect; % is scaled to controls: 0 for no effect and ±100 for the full control effect
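Reaction started by 50 nM substrate onto compound-treated Pol beta (10 nM, 15 min preincubation, room temperature); plates read at 0 min and 10 min. Normalized concentration-effect data fitted by four-parameter Hill equation.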
WRN helicase inh = qHTS for Inhibitors of WRN Helicase | Bifunctional 3'-5' exonuclease/ATP-dependent helicase WRN (Homo sapiens), Q14191 | WRN helicase unwinding, fluorescent forked duplex, kinetic | Potency, µM (doses to about 114 µM), for inactives: top-dose activity change, negative = inhibition, usual class: inhibitors | actives 0.46% (n = 360,000); also: potency is read from the fitted curve at half-maximal effect; % is scaled to controls: 0 for no effect and ±100 for the full control effect; nearly all actives have a fitted effect of over 55% in size
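Kinetic red-fluorescence monitoring (525/598 nm) tracks WRN helicase activity after 100 nM fluorophore-quencher forked duplex and 2 mM ATP are added to 20 nM enzyme pretreated 15 min at room temperature with compound.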
POLI inh = qHTS for Inhibitors of Polymerase Iota | Potency, µM (doses to about 115 µM), inactives show at the top dose activity, negative = inhibition, hits mostly inhibitors | actives 1% (n = 390,000) | DNA polymerase iota (Homo sapiens), Q9UNA4 | Pol iota fluorescent replication assay, 10 min; also: potency is read from the fitted curve at half-maximal effect
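Pol iota at 10 nM preincubated 15 min with compounds at room temperature; reaction started with fluorescent substrate, 50 nM final. Fluorescence read kinetically at 0 and 10 min; buffer-only wells as negative control.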
POLK inh = qHTS for Inhibitors of Polymerase Kappa; Potency, µM (top dose mostly 107 µM), for the others: at the highest dose activity, negative = inhibition, usual class: inhibitors; purified Pol kappa, fluorescent DNA synthesis assay, 10 min; actives 0.53% (n = 400,000); also: potency is read from the fitted curve at half-maximal effect; % is scaled to controls: 0 for no effect and ±100 for the full control effect
Target sequence (Q9UBT6 whole entry, looked up): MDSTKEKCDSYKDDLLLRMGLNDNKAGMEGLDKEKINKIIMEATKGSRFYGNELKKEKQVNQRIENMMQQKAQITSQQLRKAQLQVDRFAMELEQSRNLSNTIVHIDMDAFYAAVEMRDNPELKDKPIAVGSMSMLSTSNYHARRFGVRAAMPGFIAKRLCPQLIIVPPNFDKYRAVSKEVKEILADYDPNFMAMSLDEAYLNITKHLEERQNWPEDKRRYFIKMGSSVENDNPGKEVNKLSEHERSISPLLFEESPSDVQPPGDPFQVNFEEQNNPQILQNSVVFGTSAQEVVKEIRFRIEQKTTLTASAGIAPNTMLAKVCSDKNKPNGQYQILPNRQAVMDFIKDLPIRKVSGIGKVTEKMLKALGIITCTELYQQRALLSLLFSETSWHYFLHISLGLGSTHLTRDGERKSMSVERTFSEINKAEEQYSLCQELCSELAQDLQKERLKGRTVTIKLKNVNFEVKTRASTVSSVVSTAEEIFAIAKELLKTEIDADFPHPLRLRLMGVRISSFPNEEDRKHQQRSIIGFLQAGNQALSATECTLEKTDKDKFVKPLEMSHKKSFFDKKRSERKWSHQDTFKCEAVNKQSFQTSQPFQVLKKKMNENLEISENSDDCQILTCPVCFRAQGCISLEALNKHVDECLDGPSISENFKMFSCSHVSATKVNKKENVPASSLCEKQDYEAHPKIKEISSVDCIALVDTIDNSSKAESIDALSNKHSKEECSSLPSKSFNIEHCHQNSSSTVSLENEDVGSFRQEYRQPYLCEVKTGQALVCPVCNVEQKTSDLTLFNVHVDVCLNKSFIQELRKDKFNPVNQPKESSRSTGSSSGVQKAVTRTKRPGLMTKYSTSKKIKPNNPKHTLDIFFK
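Fluorescent qHTS in 1536-well format: enzyme (10 nM) and compound sat 15 min at room temperature before 50 nM substrate (final) was added. Signal taken at 0 and 10 min; no-enzyme buffer wells were negative controls.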
Pol eta inh = qHTS for Inhibitors of Polymerase Eta; actives 1.2% (n = 390,000); DNA polymerase eta (Homo sapiens), Q9Y253; Potency, µM (series often up to 114 µM), for the others: at the top dose activity change, negative = inhibition, usual class: inhibitors; recombinant Pol eta, fluorescent DNA replication assay; also: potency is read from the fitted curve at half-maximal effect; % is scaled to controls: 0 for no effect and ±100 for the full control effect
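Pol eta (10 nM) was preincubated with compounds for 15 min at room temperature, after which fluorescent replication substrate (50 nM final) was added to start the reaction. Fluorescence was read kinetically at 0 and 10 min.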
PI5P4K alpha inh = qHTS for Inhibitors of phosphatidylinositol 5-phosphate 4-kinase (PI5P4K); PI5P4Kalpha enzyme, ADP-Glo luminescence, 60 min; active compounds read low; max response, %; actives 1.2% (n = 330,000); AID 652105, 2013; active = max response of -50% or lower; inconclusive = between -30% and -50%; inactive = -30% or higher; also: value at the top dose of about 77 µM; % is scaled to controls: 0 for no effect and ±100 for the full control effect
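qHTS, 1536-well: enzyme/substrate mix, compound by pin tool, 5 microM ATP final; RT 60 min; ADP-Glo reagents 1 (45 min) then 2 (30 min); luminescence.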
Active calls of the source: *; i = inactive; ? = inconclusive; . = no result given; [ ] = remark or other dose. This is a sample that favours compounds with a hit; in the whole collection about 2.8% have one here. Unless noted, calls follow the shape of the dose curve; as a rule, active = well fitted curve in the direction sought with a large enough effect; inconclusive = small, poorly fitted or top-dose-only effect, or another doubt; inactive = no such curve, though single readings can be large; an effect the other way counts as inactive or inconclusive.

SMILES	POLB inh	WRN helicase inh	POLI inh	POLK inh	Pol eta inh	PI5P4K alpha inh
CN(Cc1ccccc1)C(=O)COC(=O)/C=C/c1ccco1	14µM*	-13%	?	?	?	?
O=C(C[n+]1csc2ccccc21)c1cccc([N+](=O)[O-])c1	.	.	-6%	7%	.	.
CNc1nnc(-c2cc3cc(Cl)ccc3oc2=O)s1	?	-25%	-2%	-13%	-10%	-1
COCCOc1cc(N2C(=O)CSCC2=O)c(Cl)cc1Cl	13%	-25%[57.1 µM]	89µM*	-2%	-3%	.
Cc1ccc(NC(=O)Cn2c(=O)n(-c3ccc(CC(=O)NCC4CCCO4)cc3)c(=O)c3ccccc32)cc1 (stereo unspecified)	22%	.	-5%	-1%	-11%	.
Cn1c(=O)c2c(nc(NCC3CCCC(CN)C3)n2Cc2ccc(Cl)cc2Cl)n(C)c1=O (stereo unspecified)	4%	-2%	-12%	5%	-9%	1
Oc1ccc(/C=N/Nc2ncnc3nc[nH]c23)cc1	?	-24%	15%	-11%	?	-66*
CC(=O)NCC(=O)N[C@H](CCC(=O)O)C(=O)O	.	.	.	1%[19.4 µM]	.	.
NC(=N\N=Cc1ccccc1)/C(N)=N/N=Cc1ccccc1	.	-22%	30%	-4%	1%	5
O=[N+]([O-])c1ccccc1S(=O)(=O)Nc1ccc(-c2ccc(N3CCCC3)nn2)cc1	.	-2%[11.6 µM]	?	-30%	20µM*	-25
Cc1ccc(C(=O)Nc2cccc(C(=O)N3CCOCC3)c2)cc1Cl	2%	-24%	i	-18%	-19%	2
CC1=NNC(=O)/C1=C\c1cn(-c2ccccc2)nc1-c1ccc(F)cc1	6%	-21%	25µM*	-9%	-8%	-13
Cn1c(=O)c(-c2cccc(F)c2)nc2cncnc21	.	.	.	1%[60.1 µM]	.	.
Cc1csc(SCC(=O)Nc2sc3c(c2C#N)CCC3)n1	20µM*	-21%	?	-29%	?	?
CCc1ccc(NC(=O)CSc2nc3n[nH]c(C)c3c(=N)n2-c2ccccc2C)cc1	6%	.	89µM*	-16%[60.1 µM]	16%	.
COc1ccc(-c2cc(=O)c3c(O)cc(O)cc3o2)cc1	.	0%	42%	1%	-20%	-1
O=C(CCn1cnc2ccccc2c1=O)NCc1ccccc1	20µM*	.	-5%	-6%[60.1 µM]	?	.
CN(C)c1ccc(-c2ccc3ncnc(N(C)Cc4ccco4)c3c2)cc1	.	.	.	-6%[60.1 µM]	.	.
O=C1N=C(N2CCN(c3ccccc3)CC2)S/C1=C\c1cn[nH]c1-c1ccccc1	14%	2%	8%	-7%	-4%	-51*
CN(C)C(=O)CCc1ccc2c3c([nH]c2c1)[C@]1(CCc2ccccc2)[C@@H](C(=O)N2CCCCC2)C[C@H](CC(=O)NC(C)(C)C)C(=O)N1CC3	.	6%	-9%	-7%	-12%	-4
COc1cccc(C(=O)NC2CC3CCCC(C2)N3CC(=O)Nc2ccccc2)c1 (stereo unspecified)	40µM*	?	?	-6%	?	-29
Cn1/c(=N/NC(=O)c2ccccc2F)sc2ccccc21	2%	-3%	7%	-17%	6%	8
O=C1CC(c2ccccc2)=NN1c1ccccc1	.	-5%	-31%	-19%	-4%	4
COc1ccccc1C(=O)NC(=O)COC(=O)c1cc[n+]([O-])cc1	.	-5%	18%	-3%	-2%	0
COCCn1c(SCc2nc3sc(C(=O)OC)c(C)c3c(=O)[nH]2)nc2ccccc21	-5%	-5%	4%	-1%	?	-21
SMILES	POLB inh	WRN helicase inh	POLI inh	POLK inh	Pol eta inh	PI5P4K alpha inh
CC1(C)CC[C@]2(C(=O)n3ccnc3)CC[C@]3(C)[C@H](C(=O)C=C4[C@@]5(C)C=C(C#N)C(=O)C(C)(C)[C@@H]5CC[C@]43C)[C@@H]2C1	.	?	14µM*	-10%	3.5µM*	?
Nc1c(-c2nc(-c3cccs3)no2)nnn1-c1ccc(Cl)cc1	77%	.	-3%	4%	-7%	.
COC/C=C/C1=CC2=CC(=O)C(C)(OC(=O)c3cnc4ccccc4n3)C(=O)C2=CN1C1CC1 (stereo unspecified)	.	-4%	?	-22%	?	2
COc1cccc(-c2nc(SCc3cccc(Br)c3)n3[nH]c(=O)cc3n2)c1	13µM*	.	?	-43%	?	.
Cc1ccc(NC(=O)CCS(=O)(=O)c2ccccc2)cc1S(=O)(=O)N1CCCCCC1	.	-10%	13%	-8%	-7%	4
Cc1ccc(C)c(N2CCN(S(=O)(=O)c3ccc(-c4cc(C(F)(F)F)on4)s3)CC2)c1	?	.	6%	-10%	-12%	.
Cc1c(NC(=O)c2cc(-n3cnnc3)ccc2Cl)cccc1-c1nc2ccccc2o1	0%	-16%	-1%	-6%	-14%	5
O=C1C2C3C=CC(C3)C2C(=O)N1CNc1ccc(O)cc1 (stereo unspecified)	40µM*	.	.	.	.	.
Cc1cccc(-c2nc3sc(C)cc3c(=O)o2)c1	1%	5%	120%	1%	-21%	-4
CCOc1ccc(NC(=O)CN2CCCN(Cc3cc(C)ccc3C)S2(=O)=O)cc1	-19%	.	89µM*	?	-11%	.
COc1ccccc1NC(=O)CSc1nc(-c2ccc(C(C)(C)C)cc2)c(C#N)c(=O)[nH]1	79µM*	.	-29%	-20%	.	.
COc1ccccc1NC(=O)Cn1nnc(C(=O)NCCc2ccccc2)c1N	?	?	?	-15%	-10%	-10
CC1CCN(c2ccc(/C=N\Nc3nncn3N)cc2[N+](=O)[O-])CC1	-2%	-8%[11.6 µM]	13µM*	-12%	-18%	8
C=C/C(C)=C/CC1C(=C)CCC2C(C)(C(=O)O)CCCC12C (stereo unspecified)	?	?	?	16µM*	7.1µM*	?
CC(=O)NC(c1ccccc1)c1nc(-c2cccc(C#N)c2)cs1 (stereo unspecified)	.	0%	.	.	.	-6
O=C(CSc1nc2c([nH]c3ccccc32)c(=O)n1-c1cccc(C(F)(F)F)c1)N1CCc2ccccc21	7%	.	10%	-4%[60.1 µM]	-13%	.
O=C(NNc1nc(=O)c2cccnc2s1)c1ccccc1O	-13%	?	60%	-5%	-18%	-68*

High-throughput results as filed in PubChem.
